The structures appear in SMILES notation. Records with an inconclusive call do not appear. Entries that show only a call come without a potency. Activity calls are given as the source filed them. Calls follow the shape of the full dose curve.

These results are taken from PubChem BioAssay (Tox21).
Potency is read from the fitted curve at half-maximal effect.

A short description of this assay: qHTS assay to identify small molecule agonists of the NFkB signaling pathway - cell viability counter screen (AID 1159515). Also: nearly all actives have a fitted effect of over 55% in size. The following applies: NFkB-bla ME-180 viability, CellTiter-Glo luminescence, 5 h; series mostly up to 61 µM. The source says:
National Center for Advancing Translational Sciences [NCATS]
NIH Chemical Genomics Center [NCGC]
U.S. Environmental Protection Agency [EPA]
National Institutes of Environmental Health Sciences [NIEHS]
National Toxicology Program [NTP]
U.S. Food and Drug Administration [FDA]
Transcription factors and their stimulated target gene expression play pivotal roles across many cellular processes including responses to environmental stimuli. Proper regulation of associated pathways is critical to maintain cell health and function. Constitutive activation of transcription factor pathways has been implicated in tumors as it may block cellular functions such as apoptosis and lead to invasion and metastasis. One important transcription factor that stimulates gene expression in response to cytokines, UV radiation, and other stimuli is nuclear factor-kappa B (NFkB). To measure activation of the NFkB pathway, the CellSensor NFkB-bla ME-180 cell line (Life Technologies, Carlsbad, CA) that stably expresses beta-lactamase reporter gene under the regulation of a NF-kB response element was used. This assay allows measurement of the NFkB pathway activity induced by compounds in a ME-180 cell line. This system quantitates NF-kB activity using a FRET-based assay system where beta-lactamase expression disrupts FRET, allowing for fluorescent measurement of activity. This cell line has been used to screen the Tox21 10K compound library and to identify compounds that induce the NFkB pathway activity. The cytotoxicity of the Tox21 compound library against the NFkB-bla ME-180 cell line was tested in parallel by measuring cell viability using the CellTiter-Glo assay in the same wells.
Tox21 Assay Protocol Summary:
NFkB-bla ME-180 cells were dispensed at 2,000 cells/6 uL of assay medium per well into black wall/clear-bottom 1536-well plates using a Multidrop Combi (ThermoFisher Scientific, Waltham, MA) dispenser. After the assay plates were incubated at 37 C and 5% CO2 for an overnight, 23 nL of compounds dissolved in DMSO, positive controls or DMSO only was transferred to the assay plate by a Pintool station (Kalypsys, San Diego, CA). The assay plates were incubated at 37 C and 5% CO2 for 5 hr. One uL of LiveBLAzer B/G FRET substrate (Life Technologies) was added using a Flying Reagent Dispenser (Aurora Discovery, San Diego, CA) and the plates were incubated at room temperature for 1.5 hr. Fluorescence intensity (405 nm excitation, 460 nm and 530 nm emissions) was measured using an Envision plate reader (PerkinElmer, Shelton, CT). For cytotoxicity, 3 ul/well of CellTiter-Glo reagent was added into the assay plates using an FRD. After 30 min incubation at room temperature, the luminescence intensity was measured using a ViewLux plate reader (PerkinElmer).
A general note: In qHTS, concentration-response curves come from the screen itself.
In the case of `Cc1cccc(Cc2cnc[nH]2)c1C`, the Potency entry is “inactive”.

For the molecule `CN1CCc2cc3c(cc2C1O)OCO3` (stereo not given), the Potency result is “inactive”.

Regarding `CCC(OC(C)=O)C(CC(C)NC)(c1ccccc1)c1ccccc1` (stereo not given), the Potency entry was “inactive”.

Consider `CN1CCc2cc(Cl)c(O)cc2[C@H]2c3ccccc3CC[C@@H]21`, for which the Potency result is “inactive”.

`CC(Cc1ccc(OCC(=O)O)cc1)NCC(O)c1csc(C(F)(F)F)n1` (stereo not given): the Potency entry is “inactive”.

In the case of `CC(C)=CC1C(C(=O)OC(C#N)c2cccc(Oc3ccccc3)c2)C1(C)C` (stereo not given), the Potency entry is “inactive”.

As to `O=NN(CCO)CCO`, the Potency entry is “inactive”.

Regarding `CN1[C@@H]2CC[C@H]1CC(O)C2` (stereo not given in full), the Potency result was “inactive”.

With `CCCCC(CC)COC(=O)c1ccccc1C(=O)OCC(CC)CCCC` (stereo not given), the Potency result is “inactive”.

Take `ClC1=C(Cl)[C@]2(Cl)[C@H]3[C@H]([C@@H]4C=C[C@H]3C4)[C@@]1(Cl)C2(Cl)Cl`: the Potency was 54.9 µM (active).

For `OCC(Br)CBr` (stereo not given), the Potency result was “inactive”.

Take `CCN(CC)Cc1nccn1-c1ccc([N+](=O)[O-])cc1C(=O)c1ccccc1Cl`: the Potency entry was “inactive”.

Consider `O.O.O.O.O.O.O.O=S(=O)([O-])[O-].[Co+2]`, for which the Potency result was “inactive”.

Regarding `CCOP(=O)(Sc1ccccc1)Sc1ccccc1`, the Potency result was “inactive”.

Take `O.O.O.O=C([O-])[C@H]([O-])[C@@H]([O-])C(=O)[O-].O=C([O-])[C@H]([O-])[C@@H]([O-])C(=O)[O-].[K+].[K+].[Sb+3].[Sb+3]`: the Potency result was “inactive”.

`N#CSCc1ccccc1`: the Potency result was “inactive”.

`O=C(N[C@H]1N=C(c2ccccc2F)c2cccc3c2N(CC3)C1=O)c1cc2ccccc2[nH]1`: the Potency entry was “inactive”.

With `CCN(CC)C(=O)N[C@@H]1C=C2c3cccc4[nH]cc(c34)C[C@@H]2N(C)C1`, the Potency entry is “inactive”.

As for `Cc1ccc(C)c2ccccc12`, the Potency result was “inactive”.

`S=C=NCCc1ccccc1`: the Potency entry is “inactive”.

On to `CNC(=O)/C=C(\C)OP(=O)(OC)OC`, for which the Potency entry was “inactive”.

On to `COc1ccc(Cc2nccc3cc(OC)c(OC)cc23)cc1OC`, for which the Potency result was “inactive”.

Consider `O=[N+]([O-])c1cc(C(F)(F)F)c(Cl)c([N+](=O)[O-])c1Nc1ncc(C(F)(F)F)cc1Cl`, for which the Potency was 11 µM (active).

Regarding `CC(O)C(=O)[O][Hg][c]1ccccc1` (stereo not given), the Potency is 0.871 µM (active).

For `Fc1ccc(C(OCCN2CCN(CCCc3ccccc3)CC2)c2ccc(F)cc2)cc1`, the Potency is 23.9 µM (active).

With `CCCCn1cc[n+](C)c1` (tested in a mixture with another compound), the Potency result was “inactive”.

In the case of `Brc1cccc(-c2ccccc2)c1`, the Potency entry is “inactive”.

`COP(=S)(OC)Oc1nc(Cl)c(Cl)cc1Cl`: the Potency entry was “inactive”.

`CCOP(=O)(OCC)Oc1cc(C)nc(C(C)C)n1`: the Potency entry was “inactive”.

As to `CC(=O)[O-].CC(=O)[O-].[Co+2]`, the Potency result is “inactive”.

`CC#C[C@]1(O)CC[C@H]2[C@@H]3C[C@H](C)C4=CC(=O)CC[C@]4(C)[C@H]3CC[C@@]21C`: the Potency result was “inactive”.

As to `CC(Cc1ccc2c(c1)OCO2)NO` (stereo not given), the Potency result was “inactive”.

`CCCCn1cc[n+](C)c1.[Cl][Fe-]([Cl])([Cl])[Cl]`: the Potency entry is “inactive”.

Turning to `O=S(=O)(O)F`, the Potency result is “inactive”.

Take `Cc1c([N+](=O)[O-])c(C)c([N+](=O)[O-])c(C(C)(C)C)c1[N+](=O)[O-]`: the Potency entry is “inactive”.

Regarding `CCO/N=C(\CC)C1=C(O)CC(c2c(C)cc(C)cc2C)CC1=O` (stereo not given), the Potency result is “inactive”.

As for `CC[N+]1(CC)CCC(OC(=O)C(O)(c2ccccc2)c2ccccc2)C1` (stereo not given), the Potency entry is “inactive”.

As for `ClCBr`, the Potency result was “inactive”.

`COP(=O)(OC)Oc1ccc([N+](=O)[O-])cc1`: the Potency result is “inactive”.

`O=C(N[C@@H]1N=C(c2ccccc2F)c2cccc3c2N(CC3)C1=O)c1cc2ccccc2[nH]1`: the Potency entry is “inactive”.
